# PubChem BioAssay (NCI)
# Several values for one entry are separate records, joined by “and”; a condition that tells them apart may be missing. Equal entries are not always repeated. Compounds without any hit were thinned out: in the full panel of roughly 83,000, 20% have a hit.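 Results are percent growth after 48 hours of single-concentration exposure. 100 means growth as in untreated cells, lower positive values show inhibition; negative values down to -100 show cell death.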 Activity calls are given as the source filed them. How the source made its calls: active means growth percent below 10; inactive means the rest.
# Tested on: HCC-2998 colon
# Assay: NCI-60 one-dose screen, 48 h (100 = growth as untreated, 0 = no growth, -100 = all killed)
# Settings: 10 µM unless noted
row,SMILES,growth
1,C[C@@]12CCCc3coc(c31)C(=O)c1cc3c(cc12)C(=O)C1=C(NCCS1(=O)=O)C3=O,-30.8% (active)
2,C=CC[PH+](c1ccccc1)c1ccccc1.C=CC[PH+](c1ccccc1)c1ccccc1.[Pt+2].[S-]c1nc2ccccc2[nH]1.[S-]c1nc2ccccc2[nH]1,-33.2% (active)
3,Cc1cc[c-]cc1.Fc1c[c-]c(-c2ccccn2)c(F)c1.[Pt+2].c1ccc([PH+](c2ccccc2)c2ccccn2)cc1,83.2% (inactive)
4,C#Cc1cccc(Nc2nc(Cl)nc3cc(NC(=O)CF)ccc23)c1,78.2% (inactive)
5,CC[C@H](C)[C@H](NC(=O)c1ncccn1)C(=O)N(C)[C@H](C[C@@H](OC(C)=O)c1nc(C(=O)N[C@@H](Cc2ccccc2)C[C@H](C)C(=O)OC)cs1)C(C)C,60.9% (inactive)
6,Cc1cc(Br)c([N+](=O)[O-])cc1[N+](=O)[O-],111% (inactive)
7,COc1cc(C=C2C(=O)NC(=O)NC2=O)ccc1O,96% (inactive)
8,Oc1cc(N2CC2)c(O)cc1N1CC1,-55.2% (active)
9,C[C@]12CCc3sc(Nc4ccc(O)cc4)nc3C1=CC[C@@H]1[C@@H]2CC[C@]2(C)C(=O)CC[C@@H]12,97.7% (inactive)
10,CN1CCc2cc3c(cc2C1O)OCO3 (stereo unspecified),102% (inactive) and 108% (inactive)
11,N#CC(NC(=O)CCl)=C(Cl)Cl,-6.64% (active)
12,CC[C@@H](C)C(=O)O[C@H]1[C@H](O)[C@H]2[C@@H](CN3C[C@@H](C)CC[C@H]3[C@@]2(C)O)[C@@H]2C[C@]34O[C@]5(O)[C@@H](OC(=O)[C@@](C)(O)CC)CC[C@@]3(C)[C@@H]5[C@@H](OC(C)=O)[C@@H](OC(C)=O)[C@H]4[C@@]21O,87.9% (inactive)
13,CCC1(NC(=O)c2cc(F)c(F)c(F)c2F)C(=O)NC(=O)N(C(C)C)C1=O (stereo unspecified),-55.8% (active)
14,O=C1NC(=O)C(=C/C=C/c2ccccc2)C(=O)N1,62.1% (inactive)
15,C[C@]12CCC3[C@@H](C[C@@H]4SC(Nc5ccccc5)=N[C@@]45CC(=O)CC[C@]35C)[C@@H]1CCC2=O (stereo partly specified),-32.7% (active)
16,CCCCOCCOP(=O)(OCCOCCCC)OCCOCCCC,102% (inactive)
17,Cc1cc[c-]cc1.Fc1c[c-]c(-c2ccccn2)c(F)c1.N#CCC[PH+](CCC#N)c1ccccc1.[Pt+2],82.4% (inactive)
18,CCN(CC)CCn1c(=O)n(C)c2ccccc21,101% (inactive)

row,SMILES,growth
1,COc1cc2c(cc1OC)[C@@H]1C(=O)c3ccc4c(c3O[C@@H]1CO2)C[C@H](C(C)C)O4,76.1% (inactive)
2,COC(=O)C12C3C4C1C1C2C3C41NC(=O)c1csc([C@@H](C[C@H](C(C)C)N(C)C(=O)[C@@H](NC(=O)[C@H]2CCCCN2C)C2CC2)OC(C)=O)n1 (stereo partly specified),28.4% (inactive)
3,CC[C@H](CC[C@@H](C)[C@H]1CC[C@H]2[C@@H]3CC[C@H]4C[C@]5(CC[C@]4(C)[C@H]3CC[C@]12C)OO[C@](C)(C(F)(F)F)O5)C(C)C,104% (inactive)
4,CC(C)CCC1C(=O)NC(=O)NC1=O,107% (inactive)
5,CN1CCC2(CC1)C(C#N)C(=O)NC(=O)C2C#N (stereo unspecified),112% (inactive)
6,CC(=O)c1cccc(S(=O)(=O)F)c1,95.2% (inactive)
7,ClCc1ccc(Cl)c(Cl)c1,103% (inactive)
8,COc1cc2c(cc1OC)-c1c3c(cc4c1[C@@H](C2)N(C)CC4)OCO3,-3.7% (active)
9,C=CC[PH+](c1ccccc1)c1ccccc1.C=CC[PH+](c1ccccc1)c1ccccc1.[Pt+2].[S-]c1ncccn1.[S-]c1ncccn1,97.5% (inactive)
10,CC(=O)Nc1nc2c(s1)C1=CC[C@H]3[C@@H]4CC[C@H](OC(C)=O)[C@@]4(C)CC[C@@H]3[C@@]1(C)CC2,93.7% (inactive)
11,C[C@]12CCC(=O)C[C@@H]1CC[C@@H]1[C@@H]2CC[C@]2(C)[C@@H](OC(=O)N(CCCl)N=O)CC[C@@H]12,44.6% (inactive)
12,C[N+]1(C)CCCC1c1cccnc1 (stereo unspecified),91.2% (inactive)
13,O=[N+]([O-])c1cc(Br)c(O)c(Br)c1,96.1% (inactive)
14,Nc1ccc(S(=O)(=O)F)cc1,103% (inactive)
15,Cc1cc(N(CCCl)CCCl)ccc1/C=N\NC(=O)c1cccnc1,97.1% (inactive) and 102% (inactive)
16,CNC(=O)O/N=C(\SC)C(=O)N(C)C,77.4% (inactive)
17,N#CC(C#N)=Cc1cccc(F)c1,110% (inactive)
18,CCC1(CCSC#N)C(=O)NC(=O)NC1=O,98.2% (inactive)

# Tested on: KM12 colon
# Assay: as above
# Settings: 10 µM unless noted
row,SMILES,growth
1,C[C@@]12CCCc3coc(c31)C(=O)c1cc3c(cc12)C(=O)C1=C(NCCS1(=O)=O)C3=O,4.16% (active)
2,C=CC[PH+](c1ccccc1)c1ccccc1.C=CC[PH+](c1ccccc1)c1ccccc1.[Pt+2].[S-]c1nc2ccccc2[nH]1.[S-]c1nc2ccccc2[nH]1,-63% (active)
3,Cc1cc[c-]cc1.Fc1c[c-]c(-c2ccccn2)c(F)c1.[Pt+2].c1ccc([PH+](c2ccccc2)c2ccccn2)cc1,52.4% (inactive)
4,C#Cc1cccc(Nc2nc(Cl)nc3cc(NC(=O)CF)ccc23)c1,40.1% (inactive)
5,CC[C@H](C)[C@H](NC(=O)c1ncccn1)C(=O)N(C)[C@H](C[C@@H](OC(C)=O)c1nc(C(=O)N[C@@H](Cc2ccccc2)C[C@H](C)C(=O)OC)cs1)C(C)C,16.1% (inactive)
6,Cc1cc(Br)c([N+](=O)[O-])cc1[N+](=O)[O-],91.8% (inactive)
7,COc1cc(C=C2C(=O)NC(=O)NC2=O)ccc1O,104% (inactive)
8,Oc1cc(N2CC2)c(O)cc1N1CC1,-52.7% (active)
9,C[C@]12CCc3sc(Nc4ccc(O)cc4)nc3C1=CC[C@@H]1[C@@H]2CC[C@]2(C)C(=O)CC[C@@H]12,46.7% (inactive)
10,CN1CCc2cc3c(cc2C1O)OCO3 (stereo unspecified),57.8% (inactive) and 103% (inactive)
11,N#CC(NC(=O)CCl)=C(Cl)Cl,56.8% (inactive)
12,CC[C@@H](C)C(=O)O[C@H]1[C@H](O)[C@H]2[C@@H](CN3C[C@@H](C)CC[C@H]3[C@@]2(C)O)[C@@H]2C[C@]34O[C@]5(O)[C@@H](OC(=O)[C@@](C)(O)CC)CC[C@@]3(C)[C@@H]5[C@@H](OC(C)=O)[C@@H](OC(C)=O)[C@H]4[C@@]21O,100% (inactive)
13,CCC1(NC(=O)c2cc(F)c(F)c(F)c2F)C(=O)NC(=O)N(C(C)C)C1=O (stereo unspecified),139% (inactive)
14,O=C1NC(=O)C(=C/C=C/c2ccccc2)C(=O)N1,-40.1% (active)
15,C[C@]12CCC3[C@@H](C[C@@H]4SC(Nc5ccccc5)=N[C@@]45CC(=O)CC[C@]35C)[C@@H]1CCC2=O (stereo partly specified),23.2% (inactive)
16,CCCCOCCOP(=O)(OCCOCCCC)OCCOCCCC,120% (inactive)
17,Cc1cc[c-]cc1.Fc1c[c-]c(-c2ccccn2)c(F)c1.N#CCC[PH+](CCC#N)c1ccccc1.[Pt+2],74.1% (inactive)
18,CCN(CC)CCn1c(=O)n(C)c2ccccc21,99.8% (inactive)

row,SMILES,growth
1,COc1cc2c(cc1OC)[C@@H]1C(=O)c3ccc4c(c3O[C@@H]1CO2)C[C@H](C(C)C)O4,65.6% (inactive)
2,COC(=O)C12C3C4C1C1C2C3C41NC(=O)c1csc([C@@H](C[C@H](C(C)C)N(C)C(=O)[C@@H](NC(=O)[C@H]2CCCCN2C)C2CC2)OC(C)=O)n1 (stereo partly specified),5.25% (active)
3,CC[C@H](CC[C@@H](C)[C@H]1CC[C@H]2[C@@H]3CC[C@H]4C[C@]5(CC[C@]4(C)[C@H]3CC[C@]12C)OO[C@](C)(C(F)(F)F)O5)C(C)C,91.4% (inactive)
4,CC(C)CCC1C(=O)NC(=O)NC1=O,98.5% (inactive)
5,CN1CCC2(CC1)C(C#N)C(=O)NC(=O)C2C#N (stereo unspecified),126% (inactive)
6,CC(=O)c1cccc(S(=O)(=O)F)c1,105% (inactive)
7,ClCc1ccc(Cl)c(Cl)c1,104% (inactive)
8,COc1cc2c(cc1OC)-c1c3c(cc4c1[C@@H](C2)N(C)CC4)OCO3,41.4% (inactive)
9,C=CC[PH+](c1ccccc1)c1ccccc1.C=CC[PH+](c1ccccc1)c1ccccc1.[Pt+2].[S-]c1ncccn1.[S-]c1ncccn1,76.7% (inactive)
10,CC(=O)Nc1nc2c(s1)C1=CC[C@H]3[C@@H]4CC[C@H](OC(C)=O)[C@@]4(C)CC[C@@H]3[C@@]1(C)CC2,50.8% (inactive)
11,C[C@]12CCC(=O)C[C@@H]1CC[C@@H]1[C@@H]2CC[C@]2(C)[C@@H](OC(=O)N(CCCl)N=O)CC[C@@H]12,3.72% (active)
12,C[N+]1(C)CCCC1c1cccnc1 (stereo unspecified),103% (inactive)
13,Nc1ccc(S(=O)(=O)F)cc1,100% (inactive)
14,Cc1cc(N(CCCl)CCCl)ccc1/C=N\NC(=O)c1cccnc1,104% (inactive) and 95.1% (inactive)
15,CNC(=O)O/N=C(\SC)C(=O)N(C)C,102% (inactive)
16,N#CC(C#N)=Cc1cccc(F)c1,108% (inactive)
17,CCC1(CCSC#N)C(=O)NC(=O)NC1=O,104% (inactive)
